Calls of active or inactive are those of the source. Unless noted, how the calls were made is not given here.
Experiments:
[1] = tested on: Wnt5a (protein binding on small-molecule microarray); experiment: Wnt5a binders on small-molecule microarray, primary screen, biophysical, 635/667 nm fluorescence (AID 1142); conditions: 635 nm fluorescence, higher = more signal;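 further: fluorescence read at 667 nm with signal to noise per printed feature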
[2] = cell viability in Huh7 cells, primary screen, cytotoxicity control for HCV replication inhibitor project, CellTiter-Glo luminescence, basal, 48 h (AID 1143); conditions: Huh7 HCV replicon, higher = more signal, called active from +8 up or from −8 down;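 further: Huh7 hepatoma cells carrying a hepatitis C replication reporter with no stimulus; test concentration not given here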
[3] = P. aeruginosa biofilm formation inhibitors, primary screen, PAO1 strain, BacTiter-Glo luminescence, LB-PBS (AID 1144); conditions: 12 h, higher = more signal
[4] = CREB reporter modulators without forskolin, primary screen, cell-based, PC12, CRE-LacZ reporter, unstimulated (AID 1145); conditions: no forskolin, luminescence, 4.5 h, higher = more signal, called active from +8 up or from −8 down
[5] = CREB reporter modulators under forskolin, primary screen, cell-based, PC12, CRE-LacZ reporter, forskolin-stimulated (AID 1146); conditions: luminescence, 4.5 h, higher = more signal, called active from +8 up or from −8 down;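 further: PC12 cells with 6xCRE LacZ reporter stimulated by forskolin 10 µM; beta-galactosidase reporter signal reflecting CREB driven transcription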
[6] = biological target: Streptavidin (Streptomyces avidinii) (UniProt P22629); experiment: streptavidin binders on small-molecule microarray, primary screen, artefact control for SMM compound annotation, biophysical, 635/667 nm fluorescence (AID 1147); conditions: streptavidin binding, higher = more signal;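 further: signal reflects streptavidin binding to arrayed compounds as a control protein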
[7] = small-molecule binders of probe aInhba, primary screen, biochemical, small-molecule microarray, 635/667 nm fluorescence (AID 1148); conditions: higher = more signal;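 further: score merges 667nm spot fluorescence with signal-to-noise for antibody binding to printed compounds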
[8] = biological target: Torsin-1A (Homo sapiens) (UniProt O14656); experiment: torsin A binders from cell lysate, primary screen, small-molecule microarray, wild-type, 635/667 nm (AID 1149); conditions: COS7 hTOR1A-WT lysate, 635 nm fluorescence, higher = more signal
[9] = biological target: Torsin-1A (Homo sapiens) (UniProt O14656); experiment: small-molecule binders of mutant TOR1A in lysate, primary screen, cell lysate, small-molecule microarray, COS7 lysate, 635/667 nm fluorescence (AID 1150); conditions: COS7 hTOR1A mutant lysate, 635 nm fluorescence, higher = more signal;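 further: score pools 667 nm emission and signal to noise measuring lysate protein binding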
[10] = tested on: Sonic hedgehog protein (Shh); experiment: small-molecule binders of Shh protein, primary screen, biochemical, small-molecule microarray, 635/667 nm fluorescence (AID 1151); conditions: small-molecule microarray binding, 635 nm fluorescence; higher = more signal;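 further: Shh protein binding to compounds spotted on small-molecule microarray slides; score combines spot fluorescence intensity with signal-to-noise across triplicate slides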
[11] = E. coli DRC41 culture turbidity changes, primary screen, E. coli filamentation inducer project, strain DRC41, OD650, 48 h (AID 1152);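 further: E. coli MC1000 strain DRC41 lacking acrAB efflux pump and sulA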; conditions: E. coli DRC41 (acrAB sulA), higher = more signal, called active from +8 up or from −8 down
[12] = small-molecule binders of probe aLefty1, primary screen, biochemical, small-molecule microarray, 635/667 nm fluorescence (AID 1153); conditions: higher = more signal;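 further: score merges spot fluorescence with signal-to-noise ratio from the scanned slide images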
[13] = PSAC antagonists in infected red cells, primary screen, cell-based, P. falciparum Indochina, OD700, 1 h (AID 1154); conditions: P. falciparum Indochina infected RBC osmotic lysis, higher = more signal, called active from +8 up or from −8 down
[14] = PSAC antagonists in infected red cells, primary screen, cell-based, P. falciparum Indochina, OD700, 2 h (AID 1155);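 further: lysis reports solute entry through the parasite surface anion channel PSAC; channel blockers reduce lysis of infected cells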; conditions: P. falciparum Indochina infected erythrocytes, osmotic lysis OD700; higher = more signal, called active from +8 up or from −8 down
[15] = osmotic lysis modulators in infected erythrocytes, primary screen, PSAC antagonist project, cell-based, P. falciparum Indochina, OD700, 3 h (AID 1156); conditions: higher = more signal, called active from +8 up or from −8 down
[16] = PSAC antagonists in infected red cells, primary screen, cell-based, P. falciparum Indochina, OD700, 18 h (AID 1157); conditions: P. falciparum Indochina infected erythrocytes, osmotic lysis OD700, 18 h; higher = more signal, called active from +8 up or from −8 down
[17] = modulators of S6 phosphorylation in cells, primary screen, cell-based, A549, cytoblot, luminescence, serum-stimulated (AID 1158); conditions: A549 phospho-S6 cytoblot, 5 h, higher = more signal;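 further: serum-stimulated A549 lung adenocarcinoma cells; signal is phosphorylated S6 detected by cytoblot immunostaining with HRP secondary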
[18] = biological target: NADPH oxidase 2 (Homo sapiens) (UniProt P04839); experiment: NOX2-dependent H2O2 signal modulators, primary screen, NOX inhibitor project, cell-based, HEK293-NOX2, PMA-stimulated, Amplex Red fluorescence (AID 1159); conditions: 45 min, higher = more signal, called active from +8 up or from −8 down; further: test concentration not given here
[19] = biological target: NADPH oxidase 4 (Homo sapiens) (UniProt Q9NPH5); experiment: NOX4-dependent H2O2 signal modulators, primary screen, NOX inhibitor project, cell-based, HEK293-NOX4, tetracycline-induced, Amplex Red fluorescence (AID 1160); conditions: 45 min, higher = more signal, called active from +8 up or from −8 down
[20] = biological target: NADPH oxidase 5 (Homo sapiens) (UniProt Q96PH1); experiment: NOX5-dependent H2O2 signal modulators, primary screen, NOX inhibitor project, cell-based, HEK293-NOX5, Amplex Red fluorescence (AID 1161); conditions: HEK293-NOX5, ionomycin, 45 min, higher = more signal
Chain of NADPH oxidase 5 (Homo sapiens) (Q96PH1 whole entry, looked up): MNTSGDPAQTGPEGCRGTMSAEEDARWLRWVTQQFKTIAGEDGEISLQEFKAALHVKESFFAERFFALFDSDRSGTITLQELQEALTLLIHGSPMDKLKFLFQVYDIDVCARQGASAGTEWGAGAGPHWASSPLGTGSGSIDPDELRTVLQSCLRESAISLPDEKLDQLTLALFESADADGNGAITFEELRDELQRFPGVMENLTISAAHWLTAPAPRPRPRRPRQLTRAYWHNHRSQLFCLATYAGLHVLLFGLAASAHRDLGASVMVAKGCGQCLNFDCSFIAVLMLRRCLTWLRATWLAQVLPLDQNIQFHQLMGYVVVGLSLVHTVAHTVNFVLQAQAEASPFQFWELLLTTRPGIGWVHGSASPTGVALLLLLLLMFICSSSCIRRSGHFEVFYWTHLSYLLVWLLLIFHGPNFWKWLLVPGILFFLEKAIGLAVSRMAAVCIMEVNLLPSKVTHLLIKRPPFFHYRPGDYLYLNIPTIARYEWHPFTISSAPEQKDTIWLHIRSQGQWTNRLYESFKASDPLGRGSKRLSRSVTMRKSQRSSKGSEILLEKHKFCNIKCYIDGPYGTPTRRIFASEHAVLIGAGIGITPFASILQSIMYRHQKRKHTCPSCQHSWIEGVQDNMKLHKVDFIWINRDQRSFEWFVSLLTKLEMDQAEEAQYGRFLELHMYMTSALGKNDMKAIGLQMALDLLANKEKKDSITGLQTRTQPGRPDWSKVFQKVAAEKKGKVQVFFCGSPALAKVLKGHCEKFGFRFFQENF

Chain of Streptavidin (Streptomyces avidinii) (P22629 whole entry, looked up): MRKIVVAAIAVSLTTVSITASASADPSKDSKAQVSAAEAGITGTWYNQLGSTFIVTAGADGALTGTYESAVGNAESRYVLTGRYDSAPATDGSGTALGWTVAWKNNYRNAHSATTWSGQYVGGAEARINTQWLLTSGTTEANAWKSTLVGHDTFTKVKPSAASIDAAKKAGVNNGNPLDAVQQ
Chain of NADPH oxidase 2 (Homo sapiens) (P04839 whole entry, looked up): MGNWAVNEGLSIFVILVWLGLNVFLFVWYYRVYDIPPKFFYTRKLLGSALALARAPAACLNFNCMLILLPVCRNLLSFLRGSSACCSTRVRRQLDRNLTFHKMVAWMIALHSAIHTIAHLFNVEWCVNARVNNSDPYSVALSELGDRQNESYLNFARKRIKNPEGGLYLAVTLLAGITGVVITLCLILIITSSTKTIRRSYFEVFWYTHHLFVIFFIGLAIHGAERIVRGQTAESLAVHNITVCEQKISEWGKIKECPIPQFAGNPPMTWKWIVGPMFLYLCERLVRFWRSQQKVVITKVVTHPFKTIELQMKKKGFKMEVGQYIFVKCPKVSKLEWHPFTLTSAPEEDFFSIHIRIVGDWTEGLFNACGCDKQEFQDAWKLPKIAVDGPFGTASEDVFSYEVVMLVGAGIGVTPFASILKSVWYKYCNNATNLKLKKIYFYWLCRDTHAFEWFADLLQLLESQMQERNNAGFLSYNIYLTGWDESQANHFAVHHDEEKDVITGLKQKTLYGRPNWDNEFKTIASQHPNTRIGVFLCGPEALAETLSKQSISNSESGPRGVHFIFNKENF
Chain of NADPH oxidase 4 (Homo sapiens) (Q9NPH5 whole entry, looked up): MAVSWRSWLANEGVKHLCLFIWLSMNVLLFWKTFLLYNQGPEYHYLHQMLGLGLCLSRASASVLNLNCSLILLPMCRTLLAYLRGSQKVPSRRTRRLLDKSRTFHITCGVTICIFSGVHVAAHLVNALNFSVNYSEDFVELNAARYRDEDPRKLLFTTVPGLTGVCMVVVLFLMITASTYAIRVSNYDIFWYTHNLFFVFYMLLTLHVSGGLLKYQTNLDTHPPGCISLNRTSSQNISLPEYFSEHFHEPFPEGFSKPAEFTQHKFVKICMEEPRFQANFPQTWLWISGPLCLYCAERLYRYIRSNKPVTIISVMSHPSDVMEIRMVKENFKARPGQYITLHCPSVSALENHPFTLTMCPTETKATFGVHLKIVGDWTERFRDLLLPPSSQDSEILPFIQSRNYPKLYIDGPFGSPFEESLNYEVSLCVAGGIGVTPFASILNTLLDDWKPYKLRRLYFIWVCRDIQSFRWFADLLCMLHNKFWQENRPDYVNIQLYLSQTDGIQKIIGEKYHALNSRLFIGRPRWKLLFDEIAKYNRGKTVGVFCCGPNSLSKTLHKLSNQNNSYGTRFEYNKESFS
Chain of Torsin-1A (Homo sapiens) (O14656 whole entry, looked up): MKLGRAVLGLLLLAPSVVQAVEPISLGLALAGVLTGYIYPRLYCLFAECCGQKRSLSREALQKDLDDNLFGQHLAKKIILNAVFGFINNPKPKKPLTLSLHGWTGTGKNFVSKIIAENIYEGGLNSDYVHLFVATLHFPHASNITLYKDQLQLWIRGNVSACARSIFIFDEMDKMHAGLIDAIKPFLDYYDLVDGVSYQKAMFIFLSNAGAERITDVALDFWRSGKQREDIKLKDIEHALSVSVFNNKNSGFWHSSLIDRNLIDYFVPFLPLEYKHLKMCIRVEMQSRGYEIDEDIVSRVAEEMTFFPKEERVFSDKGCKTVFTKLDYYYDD

SMILES | composite z-score [1] | z-score [2] | z-score [3] | z-score [4] | z-score [5] | composite z-score [6] | composite z-score [7] | composite z-score [8] | composite z-score [9] | composite z-score [10] | z-score [11] | composite z-score [12] | z-score [13] | z-score [14] | z-score [15] | z-score [16] | z-score [17] | z-score [18] | z-score [19] | z-score [20]
O=C(NC1CC1)[C@@H]1c2ccccc2C(=O)N(C2Cc3ccccc3C2)[C@H]1c1ccc(CO)cc1 | 0.336 | 0.192 (inactive) | -0.994 (inactive) | 0.854 (inactive) | -0.987 (inactive) | -0.286 | 0.116 | 0.795 | 1.28 | 1.05 | 0.412 (inactive) | -0.0377 | 2.06 (inactive) | 0.208 (inactive) | 0.531 (inactive) | -0.112 (inactive) | -0.153 | 0.0375 (inactive) | 0.108 (inactive) | -0.717
CC(C)[Si](C#CCCCC#N)(O[C@H](c1ccccc1)c1cn(Cc2cccc(Cl)c2)nn1)C(C)C | 0.182 | -2.2 (inactive) | -0.603 (inactive) | -0.215 (inactive) | -0.859 (inactive) | -0.0708 | 0.0614 | 1.42 | 0.392 | 1.21 | 1.65 (inactive) | 0.0496 | 0.614 (inactive) | 1.24 (inactive) | -0.187 (inactive) | 1.04 (inactive) | 0.573 | -6.2 (inactive) | 0.194 (inactive) | 0.528
CC(=O)NCCCC[C@@H]1NC(=O)[C@H]2C[C@@H](C(=O)O)[C@@H](c3ccc(O)cc3)N2C1=O | 0.176 | -0.798 (inactive) | -0.0331 (inactive) | 5.71 (inactive) | 7.82 (inactive) | 0.481 | 0.0589 | 0.928 | 1.69 | 2.02 | -0.73 (inactive) | 0.249 | 2.25 (inactive) | 2.24 (inactive) | -0.368 (inactive) | 0.912 (inactive) | -1.14 | 1.61 (inactive) | 0.625 (inactive) | 1.64
COc1cc2c(cc1O)C(c1cccs1)N(Cc1cccc(OC(F)(F)F)c1)CC2 (stereo not given) | -0.189 | -4.65 (inactive) | 0.284 (inactive) | -0.644 (inactive) | -0.73 (inactive) | 0.403 | -0.0762 | 0.288 | 0.0814 | 0.251 | 0.36 (inactive) | -0.0999 | 8.07 (active) | 0.192 (inactive) | 0.112 (inactive) | -0.751 (inactive) | 1.09 | -4.69 (inactive) | -2.74 (inactive) | -4.1
CC[C@@H]1C=C(C(=O)O)[C@H](c2ccc(C)cc2)N1S(=O)(=O)c1ccc(C)cc1 | -0.412 | -0.52 (inactive) | -0.498 (inactive) | -0.527 (inactive) | 1.03 (inactive) | 0.583 | 0.0516 | 0.063 | 0.247 | -0.103 | -0.557 (inactive) | 0.0582 | 1.08 (inactive) | 0.661 (inactive) | -0.245 (inactive) | 0.856 (inactive) | -0.362 | 0.587 (inactive) | -0.57 (inactive) | -1.24
COc1cc2c(cc1O)C=[N+](Cc1cc3c(cc1Br)OCO3)CC2 | -0.234 | -2.14 (inactive) | -0.304 (inactive) | -0.671 (inactive) | 0.945 (inactive) | -1.88 | -0.154 | -0.39 | -0.945 | -0.216 | -0.167 (inactive) | -0.237 | 3 (inactive) | 0.472 (inactive) | 2.26 (inactive) | 0.154 (inactive) | -0.273 | -3.59 (inactive) | -2.72 (inactive) | -3.37
CC(C)N1CC=CC23O[C@@H]4C=CCOC(=O)[C@@H]4[C@H]2C(=O)N(CCCCCO)[C@@H]3C1=O (stereo not given in full) | -0.094 | -1.27 (inactive) | -1.56 (inactive) | -1.72 (inactive) | -0.679 (inactive) | -0.48 | -0.152 | -0.167 | 1.09 | 0.0095 | 2.79 (inactive) | 0.19 | 0.641 (inactive) | 0.0869 (inactive) | 0.204 (inactive) | 0.236 (inactive) | 1.73 | 0.865 (inactive) | 0.225 (inactive) | 1.44
CN1CCC(CCCO)=CC1c1cccs1 (stereo not given) | -0.142 | 0.504 (inactive) | 0.519 (inactive) | -0.145 (inactive) | 1.84 (inactive) | -0.131 | -0.128 | -0.214 | -0.122 | 0.834 | -0.193 (inactive) | -0.103 | 1.77 (inactive) | 0.144 (inactive) | -0.311 (inactive) | 0.0874 (inactive) | 0.362 | 0.151 (inactive) | 0.249 (inactive) | -0.115
C=CCNC(=O)[C@H]1[C@@H]2C(=O)O[C@@H](c3ccccc3)[C@@H](c3ccccc3)N2[C@@H](c2ccc(OCCO)cc2)[C@]12C(=O)Nc1ccc(C#CCC(C(=O)OC)C(=O)OC)cc12 | 0.256 | -1.19 (inactive) | 0.626 (inactive) | -0.728 (inactive) | 0.323 (inactive) | 1.17 | 0.0816 | 0.332 | 0.862 | 0.984 | -0.283 (inactive) | 0.128 | 3.01 (inactive) | 0.664 (inactive) | -0.291 (inactive) | 0.117 (inactive) | -0.602 | 1.48 (inactive) | 1.21 (inactive) | 0.45

From PubChem BioAssay
